{"source": "the supplement of paper PMC10849652", "note": "Targets with a hit are over-represented here; the source holds about 7,900 in all. About 0.6% of all pairs of compound and target were hits.", "data": [{"compound": "NCC(=O)Nc1ccc(-n2nc(C(F)(F)F)cc2-c2ccc3c(ccc4ccccc43)c2)cc1", "experiment": "log2 fold change, soluble protein after heating vs DMSO (PISA); higher = thermal stabilisation; K562 cells, 10 uM, 30 min; active = over 0.2 and 3.5 SD of the protein, either way, in both replicates (recomputed)", "procedure,_shortened": "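Quantification of soluble protein used TMTpro 16plex LC-MS/MS, with channel sums equalised. Samples were the supernatant after 21,000xg for 90 min of pooled aliquots from K562 cells (2×10^6 cells/mL) treated with 10 μM compound for 30 min, heated for 3 min over 48°C-58°C, and extracted in PBS with 0.5% NP-40 at 4°C. Values, from duplicates, describe thermal stability against control samples on a log2 fold-change scale.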", "values": [{"target": "PDE2A (UniProt O00408)", "log2 fold change": "-0.033 (inactive)"}, {"target": "PSMC5 (UniProt P62195)", "sequence (P62195 whole entry, looked up)": "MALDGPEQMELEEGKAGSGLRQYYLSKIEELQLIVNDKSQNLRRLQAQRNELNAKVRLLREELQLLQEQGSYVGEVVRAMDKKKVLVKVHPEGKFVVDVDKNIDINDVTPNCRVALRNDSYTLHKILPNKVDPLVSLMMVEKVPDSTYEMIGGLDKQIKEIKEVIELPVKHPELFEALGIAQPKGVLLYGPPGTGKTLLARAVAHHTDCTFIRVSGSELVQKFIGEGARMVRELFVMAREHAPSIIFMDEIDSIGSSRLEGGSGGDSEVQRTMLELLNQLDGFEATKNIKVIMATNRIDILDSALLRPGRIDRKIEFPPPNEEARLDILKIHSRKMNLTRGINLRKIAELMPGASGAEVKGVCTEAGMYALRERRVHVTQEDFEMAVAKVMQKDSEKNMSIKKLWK", "log2 fold change": "0.054 (inactive)"}, {"target": "POMP (UniProt Q9Y244)", "sequence (Q9Y244 whole entry, looked up)": "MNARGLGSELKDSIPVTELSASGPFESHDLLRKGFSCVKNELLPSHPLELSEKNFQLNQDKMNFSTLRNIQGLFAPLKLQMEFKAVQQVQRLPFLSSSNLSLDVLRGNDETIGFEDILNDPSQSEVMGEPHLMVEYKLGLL", "log2 fold change": "-0.024 (inactive)"}, {"target": "PELO (UniProt Q9BRX2)", "log2 fold change": "-0.174 (inactive)"}, {"target": "POLR2A (UniProt P24928)", "log2 fold change": "-0.094 (inactive)"}, {"target": "PHAX (UniProt Q9H814)", "sequence (Q9H814 whole entry, looked up)": "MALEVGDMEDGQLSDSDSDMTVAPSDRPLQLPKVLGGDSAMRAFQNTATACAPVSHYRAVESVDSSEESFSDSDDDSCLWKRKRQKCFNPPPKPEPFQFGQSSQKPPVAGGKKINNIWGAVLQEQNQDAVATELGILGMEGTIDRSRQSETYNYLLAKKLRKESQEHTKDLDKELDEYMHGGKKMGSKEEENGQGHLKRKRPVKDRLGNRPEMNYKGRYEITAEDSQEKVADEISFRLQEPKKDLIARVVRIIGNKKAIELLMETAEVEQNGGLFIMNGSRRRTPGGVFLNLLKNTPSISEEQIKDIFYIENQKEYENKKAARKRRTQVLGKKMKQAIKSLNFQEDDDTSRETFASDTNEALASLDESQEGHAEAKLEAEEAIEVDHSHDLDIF", "log2 fold change": "0.013 (inactive)"}, {"target": "PRPF31 (UniProt Q8WWY3)", "log2 fold change": "-0.065 (inactive)"}, {"target": "PKM isoform 2 (UniProt P14618)", "log2 fold change": "0.116 (inactive)"}, {"target": "PSMD11 (UniProt O00231)", "log2 fold change": "0.061 (inactive)"}, {"target": "PURA (UniProt Q00577)", "log2 fold change": "0.036 (inactive)"}, {"target": "PPIL4 (UniProt Q8WUA2)", "sequence (Q8WUA2 whole entry, looked up)": "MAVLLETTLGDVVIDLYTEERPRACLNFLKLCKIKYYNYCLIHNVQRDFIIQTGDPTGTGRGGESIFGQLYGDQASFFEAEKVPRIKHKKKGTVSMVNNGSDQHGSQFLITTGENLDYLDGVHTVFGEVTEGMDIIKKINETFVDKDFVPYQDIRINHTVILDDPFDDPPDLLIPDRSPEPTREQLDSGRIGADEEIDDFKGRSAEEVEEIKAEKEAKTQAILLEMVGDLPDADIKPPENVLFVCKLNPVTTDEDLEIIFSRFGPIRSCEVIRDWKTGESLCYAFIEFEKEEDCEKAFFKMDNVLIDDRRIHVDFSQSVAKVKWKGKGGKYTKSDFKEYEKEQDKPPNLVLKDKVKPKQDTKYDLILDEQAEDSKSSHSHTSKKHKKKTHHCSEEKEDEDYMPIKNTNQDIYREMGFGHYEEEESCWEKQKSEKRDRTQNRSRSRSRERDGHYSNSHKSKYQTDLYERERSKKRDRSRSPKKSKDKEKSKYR", "log2 fold change": "-0.071 (inactive)"}, {"target": "POLR2K (UniProt P53803)", "log2 fold change": "0.053 (inactive)"}, {"target": "PIK3C3 (UniProt Q8NEB9)", "log2 fold change": "-0.015 (inactive)"}, {"target": "PRIM2 (UniProt P49643)", "log2 fold change": "-0.061 (inactive)"}, {"target": "PARG (UniProt Q86W56)", "log2 fold change": "-0.013 (inactive)"}, {"target": "PTP4A1 (UniProt Q93096)", "sequence (Q93096 whole entry, looked up)": "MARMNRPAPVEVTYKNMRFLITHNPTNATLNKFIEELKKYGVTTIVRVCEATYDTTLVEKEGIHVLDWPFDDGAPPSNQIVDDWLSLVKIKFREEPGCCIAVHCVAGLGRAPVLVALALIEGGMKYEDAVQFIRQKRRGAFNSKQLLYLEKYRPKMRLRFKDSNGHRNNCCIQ", "log2 fold change": "0.016 (inactive)"}, {"target": "PPP1R14A (UniProt Q96A00)", "log2 fold change": "0.029 (inactive)"}, {"target": "POLR3K (UniProt Q9Y2Y1)", "sequence (Q9Y2Y1 whole entry, looked up)": "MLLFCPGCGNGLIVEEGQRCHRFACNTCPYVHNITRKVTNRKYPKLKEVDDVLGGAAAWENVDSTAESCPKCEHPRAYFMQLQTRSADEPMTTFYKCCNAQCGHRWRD", "log2 fold change": "0.057 (inactive)"}, {"target": "PARL (UniProt Q9H300)", "log2 fold change": "-0.09 (inactive)"}, {"target": "QRSL1 (UniProt Q9H0R6)", "log2 fold change": "-0.089 (inactive)"}, {"target": "PRPF40A (UniProt O75400)", "log2 fold change": "-0.062 (inactive)"}, {"target": "PLA2G15 (UniProt Q8NCC3)", "sequence (Q8NCC3 whole entry, looked up)": "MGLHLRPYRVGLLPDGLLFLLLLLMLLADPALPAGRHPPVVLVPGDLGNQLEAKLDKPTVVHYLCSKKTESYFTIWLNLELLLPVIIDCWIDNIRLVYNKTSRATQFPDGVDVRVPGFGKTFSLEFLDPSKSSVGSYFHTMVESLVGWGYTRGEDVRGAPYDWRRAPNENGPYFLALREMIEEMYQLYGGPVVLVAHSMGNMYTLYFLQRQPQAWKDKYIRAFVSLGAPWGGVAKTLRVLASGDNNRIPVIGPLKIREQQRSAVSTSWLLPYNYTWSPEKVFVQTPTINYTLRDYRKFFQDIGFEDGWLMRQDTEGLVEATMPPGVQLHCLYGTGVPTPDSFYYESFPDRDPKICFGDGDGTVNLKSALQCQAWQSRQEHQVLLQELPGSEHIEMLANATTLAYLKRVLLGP", "log2 fold change": "0.001 (inactive)"}, {"target": "PATL1 (UniProt Q86TB9)", "sequence (Q86TB9 whole entry, looked up)": "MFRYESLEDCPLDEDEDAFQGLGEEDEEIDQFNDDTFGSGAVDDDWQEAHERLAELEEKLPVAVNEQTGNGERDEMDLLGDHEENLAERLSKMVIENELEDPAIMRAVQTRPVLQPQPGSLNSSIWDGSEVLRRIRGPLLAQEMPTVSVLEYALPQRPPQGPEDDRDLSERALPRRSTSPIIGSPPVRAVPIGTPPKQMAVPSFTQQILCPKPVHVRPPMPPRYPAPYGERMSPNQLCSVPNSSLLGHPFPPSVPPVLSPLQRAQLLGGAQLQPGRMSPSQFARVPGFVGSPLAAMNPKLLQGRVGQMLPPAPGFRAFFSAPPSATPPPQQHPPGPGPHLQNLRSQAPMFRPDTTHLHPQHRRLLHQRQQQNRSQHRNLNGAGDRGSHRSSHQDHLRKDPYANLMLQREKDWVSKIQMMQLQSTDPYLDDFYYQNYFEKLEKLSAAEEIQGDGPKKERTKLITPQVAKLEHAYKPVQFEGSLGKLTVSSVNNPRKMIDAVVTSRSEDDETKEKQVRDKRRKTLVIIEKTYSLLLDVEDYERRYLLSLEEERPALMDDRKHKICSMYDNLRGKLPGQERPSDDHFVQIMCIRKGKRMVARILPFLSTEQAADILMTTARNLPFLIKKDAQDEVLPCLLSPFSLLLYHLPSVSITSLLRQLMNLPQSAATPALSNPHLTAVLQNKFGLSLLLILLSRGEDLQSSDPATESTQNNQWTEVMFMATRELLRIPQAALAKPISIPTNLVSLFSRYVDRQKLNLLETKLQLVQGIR", "log2 fold change": "-0.025 (inactive)"}, {"target": "PDCD6IP (UniProt Q8WUM4)", "log2 fold change": "-0.103 (inactive)"}, {"target": "PRKACA (UniProt P17612)", "log2 fold change": "-0.025 (inactive)"}, {"target": "PEX13 (UniProt Q92968)", "sequence (Q92968 whole entry, looked up)": "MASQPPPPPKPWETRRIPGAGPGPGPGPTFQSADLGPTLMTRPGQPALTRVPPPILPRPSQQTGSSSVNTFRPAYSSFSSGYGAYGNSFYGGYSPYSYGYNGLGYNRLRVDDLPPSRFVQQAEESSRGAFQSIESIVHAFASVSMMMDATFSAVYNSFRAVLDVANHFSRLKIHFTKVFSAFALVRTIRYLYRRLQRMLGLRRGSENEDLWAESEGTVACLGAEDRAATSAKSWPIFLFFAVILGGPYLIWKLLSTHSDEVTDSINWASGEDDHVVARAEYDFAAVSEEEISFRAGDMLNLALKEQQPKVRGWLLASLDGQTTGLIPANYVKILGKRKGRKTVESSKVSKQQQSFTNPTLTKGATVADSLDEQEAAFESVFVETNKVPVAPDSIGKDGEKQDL", "log2 fold change": "-0.034 (inactive)"}, {"target": "PPP1R35 (UniProt Q8TAP8)", "log2 fold change": "-0.002 (inactive)"}, {"target": "PIGT (UniProt Q969N2)", "sequence (Q969N2 whole entry, looked up)": "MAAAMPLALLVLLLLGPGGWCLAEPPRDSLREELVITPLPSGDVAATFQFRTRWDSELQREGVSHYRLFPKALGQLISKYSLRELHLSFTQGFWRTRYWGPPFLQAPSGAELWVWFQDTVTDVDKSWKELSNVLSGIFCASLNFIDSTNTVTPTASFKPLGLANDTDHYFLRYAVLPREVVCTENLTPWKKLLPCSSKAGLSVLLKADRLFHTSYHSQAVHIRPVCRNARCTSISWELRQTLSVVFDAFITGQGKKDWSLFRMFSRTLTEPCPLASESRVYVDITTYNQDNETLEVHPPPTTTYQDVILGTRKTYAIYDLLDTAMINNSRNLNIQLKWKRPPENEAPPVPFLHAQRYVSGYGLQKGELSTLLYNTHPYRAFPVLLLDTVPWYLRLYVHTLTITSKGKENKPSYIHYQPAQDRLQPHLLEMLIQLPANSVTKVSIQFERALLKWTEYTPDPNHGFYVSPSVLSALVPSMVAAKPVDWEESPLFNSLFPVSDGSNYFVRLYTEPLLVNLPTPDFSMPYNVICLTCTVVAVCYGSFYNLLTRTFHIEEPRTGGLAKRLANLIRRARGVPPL", "log2 fold change": "-0.002 (inactive)"}, {"target": "PDS5B (UniProt Q9NTI5)", "log2 fold change": "-0.167 (inactive)"}, {"target": "PRKAR1A (UniProt P10644)", "sequence (P10644 whole entry, looked up)": "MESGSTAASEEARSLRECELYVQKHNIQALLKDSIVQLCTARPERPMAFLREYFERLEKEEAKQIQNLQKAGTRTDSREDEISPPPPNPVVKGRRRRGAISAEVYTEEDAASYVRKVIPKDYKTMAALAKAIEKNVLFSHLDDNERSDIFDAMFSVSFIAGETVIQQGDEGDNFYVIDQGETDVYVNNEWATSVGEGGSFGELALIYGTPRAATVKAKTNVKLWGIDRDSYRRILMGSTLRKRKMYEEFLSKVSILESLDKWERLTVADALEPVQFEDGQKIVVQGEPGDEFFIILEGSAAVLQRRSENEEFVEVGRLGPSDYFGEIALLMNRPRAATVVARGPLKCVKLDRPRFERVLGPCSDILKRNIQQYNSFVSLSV", "log2 fold change": "-0.041 (inactive)"}, {"target": "PGM3 isoform 4 (UniProt O95394)", "log2 fold change": "-0.063 (inactive)"}, {"target": "PLK1 (UniProt P53350)", "log2 fold change": "0.005 (inactive)"}, {"target": "PI4K2A (UniProt Q9BTU6)", "log2 fold change": "-0.05 (inactive)"}, {"target": "PLSCR1 (UniProt O15162)", "sequence (O15162 whole entry, looked up)": "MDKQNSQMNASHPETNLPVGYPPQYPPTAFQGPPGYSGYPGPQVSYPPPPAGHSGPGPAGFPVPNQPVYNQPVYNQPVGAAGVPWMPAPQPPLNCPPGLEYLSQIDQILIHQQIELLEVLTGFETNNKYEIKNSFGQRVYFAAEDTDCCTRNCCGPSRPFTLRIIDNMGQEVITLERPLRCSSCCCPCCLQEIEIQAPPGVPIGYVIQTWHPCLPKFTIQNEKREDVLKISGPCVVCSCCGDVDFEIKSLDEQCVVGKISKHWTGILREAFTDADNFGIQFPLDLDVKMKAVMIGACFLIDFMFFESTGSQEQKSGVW", "log2 fold change": "-0.068 (inactive)"}, {"target": "POLD3 (UniProt Q15054)", "log2 fold change": "-0.108 (inactive)"}, {"target": "PPP1CA (UniProt P62136)", "log2 fold change": "-0.02 (inactive)"}, {"target": "PRKAB2 (UniProt O43741)", "sequence (O43741 whole entry, looked up)": "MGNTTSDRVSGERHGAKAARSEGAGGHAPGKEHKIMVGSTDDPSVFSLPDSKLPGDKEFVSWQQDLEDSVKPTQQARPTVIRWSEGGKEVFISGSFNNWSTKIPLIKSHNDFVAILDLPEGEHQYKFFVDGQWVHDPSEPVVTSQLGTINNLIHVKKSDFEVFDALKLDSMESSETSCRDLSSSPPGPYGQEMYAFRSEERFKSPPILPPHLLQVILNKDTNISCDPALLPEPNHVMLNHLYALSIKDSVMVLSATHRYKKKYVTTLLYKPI", "log2 fold change": "0.162 (inactive)"}]}]}
